98 compounds from PubChem BioAssay AID624330 (Southern Research Specialized Biocontainment Screening …, 2012) can be followed below.

Molecules are shown by their SMILES. Hit rate of the full screen: of about 340,000 compounds, about 2,100 (0.62%) were called active. The list is a sample of the results. Measured potencies and affinities stand elsewhere. Values without a mark were called inactive.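 Rule for the calls: active = first-screen hits whose inhibition reached a set limit at any dose in the follow-up dose series; inconclusive = inhibition above the set first-screen limit but never retested; inactive = the rest.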

This assay deals with Rac GTPase-activating protein 1 (Homo sapiens) (UniProt Q9H0H5). Nature of the assay: blockers of MgcRacGAP-driven Rac1 GTP hydrolysis – biochemical, ADP Hunter fluorescence, primary and confirmatory, confirmation (AID 624330).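 Note: fluorescence reports GDP produced by GAP-driven GTP hydrolysis.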 The conditions noted are these: MgcRacGAP-stimulated Rac1 GTP hydrolysis, at 30 µM, hits give high values, GST-tagged Rac1 F28L mutant substrate.
Sequence of Rac GTPase-activating protein 1 (Homo sapiens) (Q9H0H5 whole entry, looked up): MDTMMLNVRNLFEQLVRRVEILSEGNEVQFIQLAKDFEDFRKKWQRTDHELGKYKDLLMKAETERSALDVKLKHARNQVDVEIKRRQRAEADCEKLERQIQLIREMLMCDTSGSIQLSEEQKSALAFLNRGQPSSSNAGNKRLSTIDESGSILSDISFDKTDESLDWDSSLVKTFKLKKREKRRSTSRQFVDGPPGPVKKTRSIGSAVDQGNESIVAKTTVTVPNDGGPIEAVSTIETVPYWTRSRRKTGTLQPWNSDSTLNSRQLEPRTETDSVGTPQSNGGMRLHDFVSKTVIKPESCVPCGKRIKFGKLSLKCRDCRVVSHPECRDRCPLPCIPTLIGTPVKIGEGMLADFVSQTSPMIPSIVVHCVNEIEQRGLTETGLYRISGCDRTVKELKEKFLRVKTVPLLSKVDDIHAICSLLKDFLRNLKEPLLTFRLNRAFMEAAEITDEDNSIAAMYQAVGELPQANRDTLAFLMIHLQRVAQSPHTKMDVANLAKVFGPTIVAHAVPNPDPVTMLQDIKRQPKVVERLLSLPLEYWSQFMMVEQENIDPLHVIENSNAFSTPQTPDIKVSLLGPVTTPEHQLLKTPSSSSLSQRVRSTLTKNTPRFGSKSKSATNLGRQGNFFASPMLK
`O=c1cc(-c2ccc(Cl)c(Cl)c2)[nH][nH]1`: the inhibition – broadly, the drop in the measured response relative to a control, in per cent – is 8.61%. The result for `CCCCC(=O)N1C/C=C\C(c2ccc(OC)cc2)N(Cc2ccc(F)cc2)C(=O)C1` (stereo not drawn) reads 8.3%; that for `COc1ccc(/C=N/Nc2ncc(C(F)(F)F)cc2Cl)cc1OC`, -7.93%.

With `COc1cc(/C=N/Nc2ccc(C(F)(F)F)cn2)cc(OC)c1O`, the inhibition is 13%. For the compound `O=C(O)c1ccc(/C=N/Nc2ccc(C(F)(F)F)cn2)cc1`, the inhibition was 13.8%. For the compound `O=[N+]([O-])c1ccc(NN=Cc2ccc(O)cc2O)nc1`, the inhibition was 24.6%. Turning to `Cc1ncc(CO)c(/C=N/Nc2ccc(C(F)(F)F)cn2)c1O`, the inhibition was 61.5%. As for `FC(F)(F)c1ccc(N/N=C/c2cccnc2)nc1`, the inhibition was 4.55%. In the case of `Cc1cccc(C(CC(=O)O)NC(=O)C(F)(F)F)c1` (stereo not drawn), the inhibition was 2.11%. As to `C=CCN(CC=C)CCCOc1ccc(C)cc1OC`, the inhibition was 14.4%.

`Cc1ccc(NS(=O)(=O)c2ccc3c(c2)NC(=O)C(C)C(=O)N3)cc1C` (stereo not drawn): the inhibition was -6.55%. As for `CCC(Oc1ccccc1C)C(=O)N1CCCN(C)CC1` (stereo not drawn), the figure is 3.47%; as for `COc1ccc(OC)c(/C=N/c2c(-c3ccc(O)c(OC)c3)nc3ccccn23)c1`, 4.63%; as for `COc1cc(-c2nc3cnccn3c2Nc2ccc3c(c2)OCCO3)ccc1O`, 15.7%. As to `COc1cc(-c2nc3ccccn3c2/N=C/c2cccc(OC)c2O)ccc1O`, the inhibition is 10.6%.

As to `Cc1ccc2nc(-c3ccccc3O)c(Nc3ccc4c(c3)OCCO4)n2c1`, the inhibition was 11.2%.

As for `CCOc1cc(-c2nc3ccccn3c2NCC2CCCO2)ccc1O` (stereo not drawn), the inhibition was -4.32%. In the case of `Cc1cccc(C)c1Nc1c(-c2ccc(N3CCOCC3)cc2)nc2cnccn12`, the inhibition was 13.6%. The result for `COc1cc(-c2nc3cnccn3c2NC(C)(C)CC(C)(C)C)ccc1O` reads 17%; that for `COc1cc(-c2nc3cccc(C)n3c2NCC2CCCO2)ccc1O` (stereo not drawn), -43.9%; that for `O=C1CC2(CCCC2)C(=O)N1c1ccc(S(=O)(=O)NCC2CC2)cc1Cl`, 5.71%. The result for `COc1ccc(OCc2nnc(SC3CCOC3=O)n2-c2ccccc2)cc1` (stereo not drawn) reads 11.2%.

In the case of `c1nnc(-c2ccc3c(c2)OCO3)o1`, the inhibition was 12.3%. For `CC(C)(C)C(=O)NCc1ccc(C(=O)CSc2nnc(C3CC3)n2C2CC2)s1`, the inhibition is 8.51%. The result for `C[C@]12C(=O)N(c3cccc(Cl)c3)C(=O)N1[C@@H]1c3ccccc3OC[C@@H]1[C@H]2c1ccccc1` reads 6.88%. On to `CCOC(=O)Cc1csc(SCC(=O)NC2CCS(=O)(=O)C2)n1` (stereo not drawn), for which the inhibition is 0.45%.

In the case of `Cc1cc(-c2ccc(Cl)cc2)n2nc(N)nc2n1`, the inhibition is 8.73%. As for `COc1ccc(C/C(N)=N/OC(C)=O)cc1OC`, the figure is 7.14%; as for `COc1cc(-c2nc3cnccn3c2Nc2ccccc2)ccc1O`, 30.3%; as for `COc1cc(-c2nc3cnccn3c2Nc2ccc(C(C)C)cc2)ccc1O`, 21.9%. As for `CCOC(=O)C(C)Sc1nc(-c2ccccc2)nc2ccccc12` (stereo not drawn), the figure is -2.03%; as for `ON=C1CCCC2CCCCC12` (stereo not drawn), -2.9%. With `CC(C)CC(=O)NC(c1ccccc1)c1c(O)ccc2ccccc12` (stereo not drawn), the inhibition is 7.84%.

For `CC(C)CNC(=O)CC(c1ccccc1)c1c(O)ccc2ccccc12` (stereo not drawn), the inhibition was 10.5%. The result for `CN(Cc1ccccc1F)C(=O)CN1c2cccc3cccc(c23)S1(=O)=O` reads 6.24%. As for `COc1cccc(CNC(=O)CCS(=O)(=O)c2ccc3c(c2)NC(=O)CO3)c1`, the inhibition is 12.4%. As to `CCCn1c(SCC(=O)NNC(=O)c2ccccc2)nnc1-c1cccnc1`, the inhibition is 12.3%. The result for `O=C(Nc1ccccc1)c1cc2ccccc2c(=O)s1` reads -4.83%.

With `COc1ccc2cc(C(=O)Nc3ccc(Cl)cc3)sc(=O)c2c1OC`, the inhibition was 7.43%. `O=C(NCCO)c1cc2ccccc2c(=O)s1`: the inhibition was 6.83%. On to `COc1ccc2cc(C(=O)Nc3ccc(F)cc3)sc(=O)c2c1OC`, for which the inhibition is 0.7%. As for `CCN1C(=O)[C@H]2[C@H]3CN=C(SCc4ccc(C(=O)OC)cc4)N3[C@@](Cc3ccccc3)(C(=O)OC)[C@H]2C1=O`, the figure is 11.1%; as for `COC(=O)C(Cc1c[nH]c2ccccc12)NC(=O)c1cccc(S(=O)(=O)N2CCCCC2)c1` (stereo not drawn), 2.63%; as for `CCOC(=O)c1ccc(NC(=O)C(=O)NCC2(c3ccc(OC)cc3)CCOCC2)cc1`, 15.5%. For the compound `CC(C(=O)Nc1ccc(Cl)cc1)N1C(=O)NC2(CCCC2)C1=O` (stereo not drawn), the inhibition is 3.21%.

Take `CCN(CC(=O)NCc1ccc(F)cc1)C(=O)CN1CCN(c2cc(Cl)ccc2C)CC1`: the inhibition is 4.22%. The result for `Cc1cc(O)c(C=Nc2ccc(N3CCOCC3)cc2)c(C)c1Cl` reads 24.8%; that for `Cc1ccc(N=Cc2ccc(O)cc2O)cc1F`, 2.37%; that for `CCOc1ccc(N=Cc2ccccc2O)cc1`, 4.12%.

As to `Cn1c(O)c(C=Nc2ccc(N3CCOCC3)cc2)c(=O)n(C)c1=S`, the inhibition was 10.4%. On to `COc1ccc(N=Cc2ccccc2O)cc1`, for which the inhibition was 7.18%. For the compound `O=[N+]([O-])c1cc(Br)c(O)c(C=Nc2ccc(N3CCOCC3)cc2)c1`, the inhibition was 54.6%. With `Oc1ccc(N=Nc2cccc(Cl)c2)cc1C=Nc1ccc(N2CCOCC2)cc1`, the inhibition was 7.02%. As to `CCN(CC)c1ccc(C=Nc2ccc(N(C)C)cc2)c(O)c1`, the inhibition is 19.7%. Take `CS(=O)(=O)c1ccc(Cl)c(NC(=O)COC(=O)CNC(=O)c2ccccc2)c1`: the inhibition was 6.09%.

As to `O=C(Cc1cccc(F)c1)Nc1ccc2c(c1)CCC2`, the inhibition was 6.98%. With `C=C(c1ccccc1Cl)[n+]1ccccc1`, the inhibition is -11.7%. The result for `N#CCCN(Cc1cccnc1)C(=S)NC(=O)c1ccco1` reads 5.92%; that for `O=C(OCC(=O)N1CCCC1)c1c(Cl)ccc(Cl)c1Cl`, -3.47%.

Consider `Cc1nc(C(=O)N(C)C)nn1-c1cc(Cl)ccc1Cl`, for which the inhibition is 9.33%. For `Cc1ccc(-n2c(C(C)C)nc3oc4ccccc4c(=O)c3c2=O)cc1`, the inhibition is 0.93%.

Regarding `Oc1ccc(Br)cc1C=Nc1ccc(Cl)cc1`, the inhibition was 8.07%. Regarding `Oc1ccc(Br)cc1/C=N/N1CCCCC1`, the inhibition was 6.18%. As for `Cc1cc(C)cc(NC(=O)c2cccc(NC(=O)c3ccco3)c2)c1`, the figure is -0.13%; as for `O=C(Nc1cccc(NC(=O)c2ccco2)c1)c1cccc(Br)c1`, 7.43%; as for `COc1ccccc1NC(=O)c1oc2ccccc2c1NC(=O)C1CC1`, 1.66%. Take `CCOc1ccc(CN(C)CC(=O)c2c(N)n(Cc3ccccc3)c(=O)n(CC)c2=O)cc1OC`: the inhibition was 5.23%. Regarding `CCn1c(=O)c(C(=O)CN(C)Cc2ccc(F)cc2)c(N)n(Cc2ccccc2)c1=O`, the inhibition was 5.49%. `Cc1cccc(NC(=O)c2nc[nH]c2C(=O)N[C@@H](CC(C)C)C(=O)OCc2ccccc2)c1`: the inhibition was 5.96%. In the case of `Cc1cc(C)cc(NC(=S)N2CCC(C(=O)c3ccc(F)cc3)CC2)c1`, the inhibition was -15.2%. As for `CC(C)CN(C(=O)c1cc2ccccc2o1)c1c(N)n(CC(C)C)c(=O)[nH]c1=O`, the figure is 7.89%.

On to `Cc1nn(-c2ccccc2)c(C)c1NC(=O)COC(=O)CCOc1ccccc1`, for which the inhibition is 2.57%. On to `Cc1ccc(N/C=C2\CCCCC2=O)c(C)c1`, for which the inhibition was 5.15%. The result for `CC(=O)Nc1ccc(N/C=C2/CCCC2=O)cc1` reads 14.8%.

In the case of `c1ccc(Nc2ccccc2)cc1`, the inhibition was 3.58%. As for `CCCCC(CC)C(=O)Nc1ccc(Nc2ccccc2)cc1` (stereo not drawn), the figure is 22.3%; as for `COCC(=O)Nc1ccc(Nc2ccccc2)cc1`, 15.4%. Turning to `CCC(CC)C(=O)Nc1ccc(Nc2ccccc2)cc1`, the inhibition is 28%.

Take `O=C(O)CCC(NS(=O)(=O)c1ccc(N2CCCC2=O)cc1)C(=O)O` (stereo not drawn): the inhibition was -1.24%. With `CCOc1ccc(S(=O)(=O)N2CCN(C(=O)c3cc(-c4ccccc4)nn3-c3ccccc3)CC2)cc1`, the inhibition is 6.52%. In the case of `CNC(=O)C(=O)Nc1ccc2c(c1)N(S(=O)(=O)c1cccs1)CCC2`, the inhibition was 4.61%. As to `CN(CCCC1CCCC1)C(=O)c1cc(COc2c(F)cccc2F)on1`, the inhibition was 7.43%. The result for `CCOc1cc(/C=C/c2cccc[n+]2C)ccc1OCC(=O)Nc1ccc(C)cc1` reads 7.44%. In the case of `C[n+]1ccccc1/C=C/c1ccc(F)c(F)c1`, the inhibition is 9.42%.

Consider `Cc1ccc(CS(=O)Cc2ccc(C(=O)N3CCN(c4ccccn4)CC3)o2)cc1` (stereo not drawn), for which the inhibition was 9.12%. `COc1cc2[nH]ccc(=O)c2cc1OC`: the inhibition was 1.14%. The result for `COc1ccc2cc[nH]c2c1` reads 6.12%; that for `Nc1[nH][nH]c(=O)c1N=Nc1ccc2c(c1)OCO2`, 19.5%; that for `Nc1n[nH]c(N)c1N=Nc1ccc(F)cc1`, 12.4%.

With `Cc1ccccc1-n1c(SCC(=O)c2c(N)n(C3CC3)c(=O)[nH]c2=O)nnc1N1CCOCC1`, the inhibition is 4.29%.

For `CC1(C)CC(=O)C(C(C2=C(O)CC(C)(C)CC2=O)c2cccnc2)C(=O)C1` (stereo not drawn), the inhibition is 12%. The result for `COc1cccc(C(C2=C(O)CC(C)(C)CC2=O)C2C(=O)CC(C)(C)CC2=O)c1` (stereo not drawn) reads -5.78%. The result for `CC1(C)CC(=O)C(Br)=C(O)C1` reads -4.56%. For the compound `CC1(C)CC(=O)C(C(C2=C(O)CC(C)(C)CC2=O)c2ccc([N+](=O)[O-])cc2)C(=O)C1` (stereo not drawn), the inhibition was 10.9%.

As for `CC1(C)CC(=O)C(C(C2=C(O)CC(C)(C)CC2=O)c2ccco2)C(=O)C1` (stereo not drawn), the inhibition is 29%. For the compound `CC1(C)CC(=O)C(C(C2=C(O)CC(C)(C)CC2=O)c2ccc(Cl)c([N+](=O)[O-])c2)C(=O)C1` (stereo not drawn), the inhibition is -0.37%.

In the case of `CCCC(C1=C(O)CC(C)(C)CC1=O)C1C(=O)CC(C)(C)CC1=O` (stereo not drawn), the inhibition is 8.39%. The result for `CC1(C)CC(=O)C(C(C2=C(O)CC(C)(C)CC2=O)c2cccc(O)c2)C(=O)C1` (stereo not drawn) reads 7.97%.
